Measurements published in PubChem BioAssay AID602127 (Broad Institute, 2011).
Results with a measured potency or affinity are listed apart. Active and inactive are the calls of the source.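 How the source made its calls: active means every repeat test judged active, meaning a falling signal with potency within twice the top valid dose; inconclusive means repeat tests disagree on the call; inactive means every repeat test inactive, including signal moving upward.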

Molecular target: Cyclin-dependent kinase 2 (Homo sapiens) (UniProt P24941)
Assay: inhibition of human CDK2/cyclin A – biochemical, cherry-picked samples, selectivity assay for Dyrk1A inhibitor project, dose response (AID 602127)

SMILES | outcome
CN(Cc1nccs1)c1ncnc2ccc(-c3ccc4c(c3)OCO4)cc12 | inactive
Clc1cc(Cl)cc(CNc2ncncc2-c2ccc3c(c2)OCO3)c1 | inactive
Cc1occc1CNc1ncnc2ccc(-c3ccc4c(c3)OCO4)cc12 | inactive
Cc1ccsc1CN(C)c1ncnc2ccc(-c3ccc(CO)o3)cc12 | inactive
O=C(Nc1nc2c(s1)CCCC2)c1ccc(N2C(=O)CCC2=O)cc1 | inactive
COc1ccc(-c2nccc(NCc3ccc(C)cc3)n2)cc1 | inactive
Brc1ccc(CNc2nccc(-c3ccc4c(c3)OCO4)n2)cc1Br | inactive
c1coc(CCNc2ncnc3ccc(-c4ccc5c(c4)OCO5)cc23)c1 | inactive
COc1cc(C(=O)Nc2cccc(-c3nncn3C)c2)cc(OC)c1OC | inactive
CC(=O)Nc1cccc(NC(=O)c2cc3ccccc3o2)c1 | inactive
Cc1ccsc1CNc1ncnc2ccc(-c3ccc4c(c3)OCO4)cc12 | inactive
c1nc(NCC2CCCO2)c2cc(-c3ccc4c(c3)OCO4)ccc2n1 (stereo unspecified) | inactive
CN(C)S(=O)(=O)c1ccc(NC(=O)c2cc3ccccc3o2)cc1 | inactive
Cc1c(-c2ccnc(NCc3ccc(Cl)cc3)n2)sc(=O)n1C | inactive
CCOC(=O)c1ccc2ncc(C(=O)OCC)c(Nc3ccc(N4CCOCC4)cc3)c2c1 | inactive
O=[N+]([O-])c1cc(Nc2nccc(-c3ccc4c(c3)OCO4)n2)cc(C(F)(F)F)c1 | inactive
COCCNC(=O)c1ccc2c(c1)nc(C)n2-c1cccc(F)c1 | inactive
O=C(O)COc1ccc(/C=C/c2nc3ccc([N+](=O)[O-])cc3s2)cc1 | inactive
Cc1nc(NC(=O)c2ccccc2)sc1-c1csc(N)n1 | inactive
O=C(COc1ccccc1)Nc1cccc(-c2cn3cccnc3n2)c1 | inactive
CCCNc1ncnc2ccc(-c3ccc4c(c3)OCO4)cc12 | inactive

SMILES | outcome
Brc1cc(Br)cc(CNc2nccc(-c3ccc4c(c3)OCO4)n2)c1 | inactive
O=C(Nc1nc2ccc(Cl)cc2s1)C1CCCO1 (stereo unspecified) | inactive
CSCC(=O)Nc1nc(-c2ccc3c(c2)OCCO3)cs1 | inactive
N#CCSc1nc(Nc2ccc3c(c2)OCO3)c2ccccc2n1 | inactive
CC(=O)Nc1ccc(SCc2ncc(-c3ccccc3)o2)cc1 | inactive
COc1cccc(Nc2nc(-c3ccc(O)cc3)cs2)c1 | inactive
CCN1CCN(Cc2ccc(NC(=O)c3ccc(C)c(NC(=O)N4CCNC4=O)c3)cc2C(F)(F)F)CC1 | inactive
Cc1cc(NCCCn2ccnc2)n2ncc(-c3ccc(Cl)cc3)c2n1 | inactive
Clc1ccc(CNc2ncncc2-c2ccc3c(c2)OCO3)cc1 | inactive
c1nc(NCC2CCCOC2)c2cc(-c3ccc4c(c3)OCO4)ccc2n1 (stereo unspecified) | inactive
Fc1cccc(Nc2nc(-c3ccncc3)nc3ccccc23)c1 | inactive
Clc1ccc(CNc2nccc(-c3ccc4c(c3)OCO4)n2)cc1Cl | inactive
Cc1nc(N)sc1-c1csc(Nc2ccccc2)n1 | inactive
Clc1cc(Cl)cc(CNc2cc(-c3ccc4c(c3)OCO4)ncn2)c1 | inactive
CCOC(=O)c1ccc(-c2ccc3ncnc(N(C)Cc4sccc4C)c3c2)o1 | inactive
c1csc(CNc2ncnc3ccc(-c4ccoc4)cc23)c1 | inactive
CC(=O)Nc1ccc(Nc2cc(C)nc3c(-c4ccccc4)cnn23)cc1 | inactive
COc1cccc(NC(=O)Nc2ccc3c(c2)N(C)C(=O)CS3)c1 | inactive
N#Cc1c(C(F)(F)F)cc(-c2cccc(Cl)c2)[nH]c1=O | inactive
Cc1nc(CN(C)c2ncnc3ccc(-c4ccc5c(c4)OCO5)cc23)cs1 | inactive
Clc1ccc(CNc2ccnc(-c3ccc4[nH]ncc4c3)n2)cc1Cl | inactive

SMILES | outcome
O=C(CSc1nnnn1-c1ccc(O)cc1)Nc1ccc(N2CCOCC2)c(Cl)c1 | inactive
Clc1ccc(CNc2nccc(-c3ccc4c(c3)OCCO4)n2)cc1Cl | inactive
Cc1csc(CN(C)c2ncnc3ccc(-c4ccc5c(c4)OCO5)cc23)n1 | inactive
CCN1CCN(Cc2ccc(NC(=O)c3ccc(C)c(/C=C/c4cnc(Nc5cc(N6CCNCC6)nc(C)n5)cn4)c3)cc2C(F)(F)F)CC1 | inactive
Fc1c(-c2ccc3ncnc(NCc4cccs4)c3c2)ccc2c1OCO2 | inactive
COc1cccc(Nc2nc(NCCO)c3ccccc3n2)c1 | inactive
Clc1ccc(Nc2nccc(-c3ccc4c(c3)OCO4)n2)cc1 | inactive
COc1ccc2c(Cl)c(C(=O)NCc3ccco3)sc2c1 | inactive
COc1cccc(Nc2ncnc3ccccc23)c1 | inactive
Cc1ccc(CNc2ncnc3ccc(-c4ccc5c(c4)OCO5)cc23)o1 | inactive
c1cncc(CNc2ccnc(-c3ccc4cn[nH]c4c3)n2)c1 | inactive
O=c1cc(-c2ccccc2Cl)oc2c(NS(=O)(=O)c3ccccc3C(F)(F)F)ccc(O)c12 | inactive
COc1ccc2c(c1)CCc1c-2n[nH]c1C(=O)O | inactive
Cc1nc(NC(=O)c2ccccc2)sc1-c1csc(NCc2ccco2)n1 | inactive
c1cncc(CNc2cc(-c3ccc4c(c3)OCO4)ncn2)c1 | inactive
Cc1nc(CNc2ncnc3ccc(-c4ccoc4)cc23)cs1 | inactive
CC1Cc2ccccc2N1c1ncnc2nc[nH]c12 (stereo unspecified) | inactive
CN(C)c1ccc(-c2nccc(NCc3cccs3)n2)cc1 | inactive
O=C(Nc1nc(-c2ccc3c(c2)OCCO3)cs1)c1ccco1 | inactive
